From PubChem BioAssay (NCATS) come the findings set out here.

The structures appear in SMILES notation. Unmarked numbers belong to inactive results. Records with an inconclusive call do not appear. Calls of active or inactive are those of the source. Unless noted, calls come from the whole dose curve; as a rule, active = well fitted curve in the direction sought with a large enough effect; inconclusive = small, poorly fitted or top-dose-only effect, or another doubt; inactive = no such curve, though single readings can be large; an effect the other way counts as inactive or inconclusive.

Test [1] addresses Lysosomal acid glucosylceramidase (Homo sapiens) (UniProt P04062). Put plainly: Glucocerebrosidase-p2 (AID 348; in the data active = potency below about 10 µM; note: potency is the fitted concentration of half-maximal effect). Particulars: purified GBA, blue fluorogenic substrate, 40 min. In short, it runs like this: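 Compounds titrated from 0.6 nM upwards against 0.2 nM enzyme in pH 5.9 citric acid/KH2PO4, taurocholate, tween-20; blue fluorogenic substrate 80 uM, 40 min room temperature, stopped and read Ex 365/Em 440 for AC50.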

Test [2] is described as follows: AP1 Signaling Pathway (AID 357; active = well fitted curve in either direction with a large enough effect, not every such curve was filed as active;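 note: ME-180 reporter cells stimulated with EGF at its EC50 level; % is set by controls: 0 for no effect and ±100 for the full control effect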). To be noted: ME-180 AP-1-bla reporter, EGF-induced, beta-lactamase ratio, 5 h; at 7.69 µM (top of the series) unless noted. The gist of the method: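 In this screen, ME-180 cells in Opti-MEM with 0.5% dialyzed FBS received EC50 EGF and compound titrations for 5 h. AP-1 reporter beta-lactamase was detected via CCF4 ratio, giving AC50 for positive and negative modulators.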

The target of test [3] is Cytochrome P450 1A2 (Homo sapiens) (UniProt P05177). The test can be described thus: p450-cyp1a2 (AID 410; calls by dose curve; note: potency is the fitted concentration of half-maximal effect). Particulars: recombinant CYP1A2, luciferin-ME demethylation, luminescence; series mostly up to 57 µM. In short, it runs like this: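 Luminescent readout of luciferin formed from Luciferin-ME by human CYP1A2; data normalized against complete inhibition by 57 uM furafylline. Enzyme 20nM, substrate 100uM at Km, 100mM KPO4 buffer, 60 min reaction at room temperature.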
Cytochrome P450 1A2 (Homo sapiens), sequence (P05177 whole entry, looked up): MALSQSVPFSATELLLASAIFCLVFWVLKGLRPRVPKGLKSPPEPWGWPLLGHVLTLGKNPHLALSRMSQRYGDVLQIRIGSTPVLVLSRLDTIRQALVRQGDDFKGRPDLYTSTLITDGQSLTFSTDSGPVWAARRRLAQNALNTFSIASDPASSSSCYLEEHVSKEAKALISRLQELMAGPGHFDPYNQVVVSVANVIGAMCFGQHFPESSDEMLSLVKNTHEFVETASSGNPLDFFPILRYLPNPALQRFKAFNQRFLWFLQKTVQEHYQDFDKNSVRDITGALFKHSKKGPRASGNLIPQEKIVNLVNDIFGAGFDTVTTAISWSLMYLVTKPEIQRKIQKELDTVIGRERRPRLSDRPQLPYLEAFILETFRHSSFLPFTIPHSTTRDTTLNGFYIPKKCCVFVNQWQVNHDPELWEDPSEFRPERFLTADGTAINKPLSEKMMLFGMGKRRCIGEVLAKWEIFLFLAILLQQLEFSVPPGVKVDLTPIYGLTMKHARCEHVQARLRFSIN

Test [4] is described as follows: NFAT Signaling Pathway (AID 444; active = well fitted curve in either direction with a large enough effect, not every such curve was filed as active;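 note: carbachol stimulus at about its EC50 of 1 µM final; % is set by controls: 0 for no effect and ±100 for the full control effect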). To be noted: Jurkat NFAT-bla M1, carbachol, beta-lactamase ratio, 5 h; at 7.69 µM (top of the series) unless noted. In short, it runs like this:
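Jurkat cells carrying an NFAT-driven β-lactamase reporter and co-transfected muscarinic M1 receptor were treated with compound plus carbachol (1 uM final, an EC50 level) for 5 h at 37 °C. CCF4 loading followed for 1 h at RT; 460/530 nm ratio gave %activity.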

Test [5] in a line: Stat Signaling Pathway (AID 446; active = well fitted curve in either direction with a large enough effect, not every such curve was filed as active;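 note: ME-180 cervical cancer cells given 40 pM IL-6 alongside compound; SIE-controlled beta-lactamase reporter measured as 460/530 nm FRET emission ratio; % is set by controls: 0 for no effect and ±100 for the full control effect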). Particulars: ME-180 SIE beta-lactamase reporter, IL-6 stimulated, 5 h; at 7.69 µM (top of the series) unless noted. In short, it runs like this: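 ME-180 cells carrying a SIE-driven beta-lactamase reporter are stimulated with 40 pM IL-6 for 5 h at 37C in the presence of compound. The 460/530 nm FRET substrate ratio is read after 2.5 h at RT. Data are normalised to 300 pM IL-6 and to 125 nM JAK inhibitor controls.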

Test [6] has as its target Glucocorticoid receptor (Homo sapiens) (UniProt P04150). Put plainly: GR-GFP Redistribution (AID 450;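 active = compounds whose dose series gives a full or clear partial fitted curve of increased nuclear translocation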; note: potency is the fitted concentration of half-maximal effect). Particulars: U2OS GR-GFP nuclear translocation, laser cytometry, 2 h.
For test [7] the target is unchanged. Put plainly: GR-EFC Redistribution (AID 451; calls by dose curve; note: potency is the fitted concentration of half-maximal effect). Particulars: CHO-K1 GR-EFC translocation, beta-gal luminescence, 2 h. In short, it runs like this:
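CHO-K1 cells stably expressing nuclear-localized β-gal enzyme acceptor and GR fused C-terminally to the enzyme donor fragment; ligand-driven nuclear translocation restores β-gal by complementation. Compounds titrated up to 46 uM final, 2 h at 37 °C; luminescence read.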

The target of test [8] is Mitogen-activated protein kinase 10 (Mus musculus) (UniProt Q61831). Put plainly: JNK3 AlphaScreen Assay (AID 530; active = well fitted curve in either direction with a large enough effect, not every such curve was filed as active;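 note: kinase came from lysate of stimulated human HepG2 cells; signal reports phosphorylation of biotinylated GST-cJun 1-79 at Ser73 with 10 µM ATP; % is set by controls: 0 for no effect and ±100 for the full control effect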). Particulars: JNK3 lysate, c-Jun phosphorylation; series mostly up to 57.1 µM. In short, it runs like this: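 Inhibitors reduce antibody binding to phosphorylated biotin-cJun, lowering AlphaScreen luminescence. Lysates from HepG2 cells pre-activated by IL-1beta plus TNF-alpha supplied JNK3; compounds were titrated.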
For orientation: Alpha assays give light when donor and acceptor beads are brought close together.

For test [9], the target named is 3',5'-cyclic-AMP phosphodiesterase 4B (Homo sapiens) (UniProt Q07343). Put plainly: qHTS Assay for Inhibitors of PDE-IV (AID 607; active = well fitted activation curve with a large enough effect in the main read-out, with a control signal flat, not every such curve was filed as active; note: % of control where 0% means no effect). To be noted: HEK293 ACTOne CNG channel cells, membrane potential fluorescence; series mostly up to 22.9 µM. In short, it runs like this: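 HEK293 ACTOne cells with CNG channel (1000/well), endogenous PDE4; membrane potential dye, compounds up to 22.9 uM final. Fluorescence Ex 535/Em 590; RO 20-1724 (100 uM final) as reference.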
3',5'-cyclic-AMP phosphodiesterase 4B (Homo sapiens), sequence (Q07343 whole entry, looked up): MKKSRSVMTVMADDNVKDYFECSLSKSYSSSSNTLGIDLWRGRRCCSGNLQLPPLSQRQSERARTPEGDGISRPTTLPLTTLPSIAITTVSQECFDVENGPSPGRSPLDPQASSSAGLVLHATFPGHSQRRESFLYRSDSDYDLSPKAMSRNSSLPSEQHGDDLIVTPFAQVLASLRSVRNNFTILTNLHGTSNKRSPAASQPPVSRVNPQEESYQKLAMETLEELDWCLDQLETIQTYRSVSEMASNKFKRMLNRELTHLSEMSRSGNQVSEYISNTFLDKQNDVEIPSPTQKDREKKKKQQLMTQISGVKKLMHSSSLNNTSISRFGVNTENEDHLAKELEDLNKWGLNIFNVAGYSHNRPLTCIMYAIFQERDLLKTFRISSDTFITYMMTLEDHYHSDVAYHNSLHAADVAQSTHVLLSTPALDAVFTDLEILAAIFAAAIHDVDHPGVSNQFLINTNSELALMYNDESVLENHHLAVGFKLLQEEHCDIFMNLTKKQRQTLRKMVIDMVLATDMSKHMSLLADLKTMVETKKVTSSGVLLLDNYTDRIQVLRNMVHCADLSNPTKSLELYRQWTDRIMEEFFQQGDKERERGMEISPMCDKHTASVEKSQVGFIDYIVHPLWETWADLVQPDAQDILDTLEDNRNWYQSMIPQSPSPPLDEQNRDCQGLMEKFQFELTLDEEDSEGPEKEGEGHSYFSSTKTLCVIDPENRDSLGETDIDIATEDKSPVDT

The target of test [10] is Cytochrome P450 3A4 (Homo sapiens) (UniProt P08684). The test can be described thus: qHTS Assay for Inhibitors and Substrates of Cytochrome P450 3A4 (AID 884). Note: potency is the fitted concentration of half-maximal effect; nearly all actives have a fitted effect of over 50% in size. Particulars: recombinant CYP3A4, Luciferin-PPXE luminescence; series mostly up to 57.1 µM. The gist of the method:
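20 nM human CYP3A4 with 25 uM Luciferin-PPXE (at KM) in 200 mM KPO4, preincubated 10 min with compound; NADPH regeneration started a 60 min RT reaction. Luciferin detected by luminescence, normalized to 57 uM ketoconazole as full inhibition.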

Test [11] shares this target. The test can be described thus: qHTS Assay for Activators of Cytochrome P450 3A4 (AID 885). Note: nearly all actives have a fitted effect of over 65% in size. Particulars: recombinant CYP3A4, Luciferin-PPXE luminescence, 60 min; series mostly up to 57.1 µM. In short, it runs like this:
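Human CYP3A4 (20 nM) with Luciferin-PPXE at 25 uM (its KM) in 200 mM KPO4; 10 min compound preincubation, then NADPH regeneration and 60 min reaction at RT. Luciferin read by luminescence; normalized to 57 uM ketoconazole full inhibition.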
For orientation: qHTS replaces the single test concentration by a dilution series.

In test [12] the target is Dual specificity protein kinase CLK4 (Homo sapiens) (UniProt Q9HAZ1). Put plainly: qHTS Assay for Inhibitors of CDC-like Kinase 4 (ADP-Glo Assay) (AID 1771). Note: potency is the fitted concentration of half-maximal effect; nearly all actives have a fitted effect of over 70% in size. Particulars: recombinant CLK4, ADP-Glo luminescence; series mostly up to 80 µM. The gist of the method:
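Luminescence from ADP-Glo reports ADP produced by 25 nM Clk4 acting on 100 uM RS repeat peptide with 1 uM ATP over 1 hr at room temperature; residual ATP is depleted before ADP is converted to ATP for detection.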

The target is the same in test [13]. The test can be described thus: qHTS Assay for Inhibitors of CDC-like Kinase 4 (ADP-FP Assay) (AID 1795).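 Note: recombinant human CLK4 phosphorylating RS repeat peptide at 1 µM ATP; % is set by controls: 0 for no effect and ±100 for the full control effect; nearly all actives have a fitted effect of over 60% in size.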 Particulars: Transcreener ADP fluorescence polarization; series mostly up to 50 µM. The gist of the method:
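Recombinant Clk4 (6.25 nM) phosphorylated 100 uM RS repeat peptide with 1 uM ATP in 25 mM Tris pH 7.5, 10 mM MgCl2, 0.5 mM EGTA, 2.5 mM DTT, 0.01% Triton X-100 for 1 h. ADP was detected by Transcreener ADP2 competitive fluorescence polarization after 30 min at room temperature.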

Test [14] addresses Ubiquitin carboxyl-terminal hydrolase 1 (Homo sapiens) (UniProt O94782). The test can be described thus: Inhibitors of USP1/UAF1: Pilot qHTS (AID 504865). Note: nearly all actives have a fitted effect of over 35% in size. Note: potency is the fitted concentration of half-maximal effect. To be noted: purified USP1/UAF1, Ub-rhodamine cleavage fluorescence; series mostly up to 54.9 µM. In short, it runs like this:
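USP1/UAF1 complex at 1 nM preincubated 15 min at room temperature with compound, then Ub-Rho substrate added at 150 nM final. Fluorescence (480/540 nm) read kinetically in 50 mM HEPES pH 7.8, 0.5 mM EDTA, 1 mM TCEP, 0.1 mg/ml BSA, 0.01% Tween-20.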

The nature of test [15]: Primary qHTS for small molecule stabilizers of the endoplasmic reticulum resident proteome: Secreted ER Calcium Modulated Protein (SERCaMP) assay (AID 1508630). Note: % is set by controls: 0 for no effect and ±100 for the full control effect. Particulars: SH-SY5Y GLuc-SERCaMP (Gaussia luciferase released on ER calcium loss) secretion, thapsigargin, luminescence; series mostly up to 38.4 µM. The gist of the method: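 GLuc-SERCaMP-expressing SH-SY5Y cells, pretreated 16 h with compound, are challenged with thapsigargin to empty ER calcium stores; after 4 h, coelenterazine is added directly to the medium and luminescence is imaged.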

In test [16] the target is Cytochrome P450 2D6 (Homo sapiens) (UniProt P10635). Put plainly: qHTS Assay for Inhibitors and Substrates of Cytochrome P450 2D6 (AID 891). Note: potency is the fitted concentration of half-maximal effect; nearly all actives have a fitted effect of over 60% in size. To be noted: recombinant CYP2D6, luciferin-ME EGE luminescence; series mostly up to 57.1 µM. The gist of the method: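 Human CYP2D6 (5 nM) with 30 uM Luciferin-ME EGE (at Km) in 100 mM KPO4, compound preincubated 10 min, then NADPH regeneration system for 60 min at room temperature. Luciferin read by luminescence; normalized to 1.43 uM quinidine.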
Cytochrome P450 2D6 (Homo sapiens), sequence (P10635 whole entry, looked up): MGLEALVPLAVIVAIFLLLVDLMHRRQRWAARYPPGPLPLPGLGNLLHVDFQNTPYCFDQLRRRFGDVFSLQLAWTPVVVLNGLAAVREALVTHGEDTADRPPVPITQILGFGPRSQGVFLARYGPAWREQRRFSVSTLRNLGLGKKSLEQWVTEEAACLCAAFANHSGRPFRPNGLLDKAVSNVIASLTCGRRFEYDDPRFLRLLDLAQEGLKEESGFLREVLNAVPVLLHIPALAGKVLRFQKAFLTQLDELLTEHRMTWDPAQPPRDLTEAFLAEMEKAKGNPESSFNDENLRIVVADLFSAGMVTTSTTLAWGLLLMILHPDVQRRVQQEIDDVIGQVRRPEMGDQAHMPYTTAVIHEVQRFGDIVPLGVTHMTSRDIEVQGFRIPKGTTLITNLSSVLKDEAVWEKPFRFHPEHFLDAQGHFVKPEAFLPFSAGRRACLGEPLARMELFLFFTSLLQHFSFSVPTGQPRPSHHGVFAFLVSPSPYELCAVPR

The target of test [17] is Dual specificity protein kinase CLK4 (Homo sapiens) (UniProt Q9HAZ1). The test can be described thus: qHTS Assay for Inhibitors of CDC-like Kinase 4 (Kinase-Glo Assay) (AID 1770). Note: nearly all actives have a fitted effect of over 65% in size. Note: potency is the fitted concentration of half-maximal effect. To be noted: recombinant Clk4, Kinase-Glo ATP depletion luminescence; series mostly up to 66.7 µM. The gist of the method:
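25 nM Clk4 with 100 uM RS repeat peptide and 1 uM ATP (final) in Tris pH7.5, 10 mM MgCl2, 4.5 h at room temperature. Remaining ATP measured by Kinase-Glo luciferase luminescence.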

Lysosomal acid glucosylceramidase (Homo sapiens), sequence (P04062 whole entry, looked up): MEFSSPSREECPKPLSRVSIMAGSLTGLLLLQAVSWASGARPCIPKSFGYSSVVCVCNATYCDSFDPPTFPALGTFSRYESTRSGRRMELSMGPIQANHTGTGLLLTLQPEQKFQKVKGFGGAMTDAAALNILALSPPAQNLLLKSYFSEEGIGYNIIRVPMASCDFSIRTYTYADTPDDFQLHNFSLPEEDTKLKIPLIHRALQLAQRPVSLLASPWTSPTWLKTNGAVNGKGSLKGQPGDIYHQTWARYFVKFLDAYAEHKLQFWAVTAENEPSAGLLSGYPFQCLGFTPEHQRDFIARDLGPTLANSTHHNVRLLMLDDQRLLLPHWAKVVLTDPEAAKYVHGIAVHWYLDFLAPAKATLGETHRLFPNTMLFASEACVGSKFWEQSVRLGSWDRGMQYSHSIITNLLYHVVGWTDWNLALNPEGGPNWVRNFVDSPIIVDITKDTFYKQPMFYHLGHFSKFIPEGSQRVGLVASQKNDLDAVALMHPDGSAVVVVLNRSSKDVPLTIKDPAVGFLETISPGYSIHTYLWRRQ
Cytochrome P450 3A4 (Homo sapiens), sequence (P08684 whole entry, looked up): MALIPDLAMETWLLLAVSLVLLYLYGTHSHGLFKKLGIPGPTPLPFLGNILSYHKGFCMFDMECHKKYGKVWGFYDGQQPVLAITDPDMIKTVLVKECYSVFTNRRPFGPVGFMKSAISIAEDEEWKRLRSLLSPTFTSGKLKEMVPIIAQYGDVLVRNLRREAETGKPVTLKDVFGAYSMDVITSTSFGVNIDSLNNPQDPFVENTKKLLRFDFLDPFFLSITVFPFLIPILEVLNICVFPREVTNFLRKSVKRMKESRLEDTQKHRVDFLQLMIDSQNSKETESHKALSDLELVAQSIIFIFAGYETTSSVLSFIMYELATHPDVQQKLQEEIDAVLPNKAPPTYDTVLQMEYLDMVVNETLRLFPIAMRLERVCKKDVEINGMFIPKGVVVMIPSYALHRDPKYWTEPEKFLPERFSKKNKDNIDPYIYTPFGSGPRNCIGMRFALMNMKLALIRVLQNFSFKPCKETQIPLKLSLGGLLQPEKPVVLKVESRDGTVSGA
Dual specificity protein kinase CLK4 (Homo sapiens), sequence (Q9HAZ1 whole entry, looked up): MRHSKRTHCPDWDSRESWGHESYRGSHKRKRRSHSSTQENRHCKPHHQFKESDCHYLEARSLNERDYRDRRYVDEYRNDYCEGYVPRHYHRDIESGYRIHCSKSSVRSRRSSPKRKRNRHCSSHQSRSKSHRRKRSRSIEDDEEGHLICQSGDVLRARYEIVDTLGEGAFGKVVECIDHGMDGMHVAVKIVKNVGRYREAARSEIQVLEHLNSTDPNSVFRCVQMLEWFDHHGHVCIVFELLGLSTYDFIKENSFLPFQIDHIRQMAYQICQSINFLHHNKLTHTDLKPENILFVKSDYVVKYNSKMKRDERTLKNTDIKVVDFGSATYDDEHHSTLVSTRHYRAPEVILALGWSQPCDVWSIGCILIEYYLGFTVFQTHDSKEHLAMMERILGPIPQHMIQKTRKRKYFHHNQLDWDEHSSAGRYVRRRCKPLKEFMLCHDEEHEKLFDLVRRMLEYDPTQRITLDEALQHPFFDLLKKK
Ubiquitin carboxyl-terminal hydrolase 1 (Homo sapiens), sequence (O94782 whole entry, looked up): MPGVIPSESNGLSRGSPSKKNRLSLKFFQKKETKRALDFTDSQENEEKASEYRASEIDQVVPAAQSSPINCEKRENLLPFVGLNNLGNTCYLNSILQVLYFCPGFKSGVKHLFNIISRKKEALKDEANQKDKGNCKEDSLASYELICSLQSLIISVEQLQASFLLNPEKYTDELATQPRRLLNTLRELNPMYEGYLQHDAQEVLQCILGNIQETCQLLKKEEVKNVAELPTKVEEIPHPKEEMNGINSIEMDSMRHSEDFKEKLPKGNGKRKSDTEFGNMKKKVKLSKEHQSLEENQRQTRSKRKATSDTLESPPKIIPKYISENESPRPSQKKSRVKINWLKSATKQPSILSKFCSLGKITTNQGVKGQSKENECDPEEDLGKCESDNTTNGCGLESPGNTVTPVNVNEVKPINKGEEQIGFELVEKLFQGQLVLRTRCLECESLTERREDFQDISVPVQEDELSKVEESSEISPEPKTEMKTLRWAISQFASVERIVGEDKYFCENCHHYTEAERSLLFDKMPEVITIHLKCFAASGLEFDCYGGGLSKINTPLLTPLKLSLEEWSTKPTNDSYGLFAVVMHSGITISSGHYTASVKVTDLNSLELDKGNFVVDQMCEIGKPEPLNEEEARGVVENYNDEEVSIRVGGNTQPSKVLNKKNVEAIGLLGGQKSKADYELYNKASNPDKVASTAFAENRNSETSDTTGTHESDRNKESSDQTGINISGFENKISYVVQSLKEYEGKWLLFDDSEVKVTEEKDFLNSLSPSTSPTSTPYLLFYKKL
Glucocorticoid receptor (Homo sapiens), sequence (P04150 whole entry, looked up): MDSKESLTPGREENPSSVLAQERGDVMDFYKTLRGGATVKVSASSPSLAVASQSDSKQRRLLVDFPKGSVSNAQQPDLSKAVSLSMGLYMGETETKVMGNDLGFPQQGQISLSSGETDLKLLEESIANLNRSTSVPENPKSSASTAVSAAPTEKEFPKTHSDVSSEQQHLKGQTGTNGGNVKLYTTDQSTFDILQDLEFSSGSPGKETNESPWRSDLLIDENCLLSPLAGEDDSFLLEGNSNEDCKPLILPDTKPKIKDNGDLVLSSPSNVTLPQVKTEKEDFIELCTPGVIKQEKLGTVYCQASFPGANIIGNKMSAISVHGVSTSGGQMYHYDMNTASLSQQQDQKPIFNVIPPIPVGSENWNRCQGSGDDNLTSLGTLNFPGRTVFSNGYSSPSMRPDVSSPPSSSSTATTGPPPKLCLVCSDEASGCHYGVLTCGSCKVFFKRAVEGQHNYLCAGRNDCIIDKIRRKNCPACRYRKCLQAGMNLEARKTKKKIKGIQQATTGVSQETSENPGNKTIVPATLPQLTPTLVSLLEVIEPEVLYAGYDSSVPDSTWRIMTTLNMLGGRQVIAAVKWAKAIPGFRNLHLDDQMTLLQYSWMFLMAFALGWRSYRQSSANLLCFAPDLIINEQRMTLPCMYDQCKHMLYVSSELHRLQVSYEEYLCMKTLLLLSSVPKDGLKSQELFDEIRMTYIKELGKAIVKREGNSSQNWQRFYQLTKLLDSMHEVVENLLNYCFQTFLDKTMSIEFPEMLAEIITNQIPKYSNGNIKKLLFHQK

With `Cc1cnc(CNc2ncncc2-c2ccc(N(C)C)cc2)cn1`, the Potency in [1] is over 11.4 µM; in [3], 3.16 µM (active); in test [6], over 46 µM; in test [7], over 46 µM; in test [10], 2 µM (active); in [12], 15.8 µM (active). For the same molecule, the activity change, negative = inhibition in test [2] was 3.22%; in [4], -0.821%. Moreover, in test [5], the activity, negative = inhibition was 13.6%. The Potency result in test [8], in test [9], in [11], in test [13] and in [14] was “inactive” throughout. For the same molecule, the outcome in test [15] was inactive.

As for `CCNc1ncc2nc(-c3cc(F)cc(F)c3)c(=O)n(CCC#N)c2n1`, the Potency was over 11.4 µM in test [1], over 9.22 µM in test [6], 0.0631 µM (active) in [16] and 31.6 µM (active) in test [17]. For the same molecule, the values for the activity change, negative = inhibition in test [2] and in test [4] were 28.7% and -24.5%, respectively. The Potency result in test [8], in test [9], in test [13] and in [14] was “inactive” in each case. Also, the result in [15] was inactive.

Turning to `Cc1noc(C)c1-c1nc(NCc2ccccc2)c2ccccc2n1`, the Potency in test [1] was over 11.4 µM; in test [6] it was over 46 µM; in test [7], over 46 µM; in [14], 6.31 µM (active). Moreover, in test [2], the activity change, negative = inhibition was -3.06%. In addition, in test [5], the activity, negative = inhibition is -4.57%. The Potency result in test [8], in [17] and in [13] was “inactive” throughout. For the same molecule, in test [15], the result was inactive.

In the case of `COc1cccc(Nc2ncc3nc(-c4cc(F)cc(F)c4)c(=O)n(C[C@H]4CCCO4)c3n2)c1`, the Potency is over 11.4 µM in test [1], over 9.22 µM in [6] and over 46 µM in test [7]. Moreover, the activity, negative = inhibition in test [5] is -10.3%. The Potency result in test [8], in test [9], in [11], in [17], in test [13] and in test [14] was “inactive” in each case. Moreover, the outcome in test [15] was inactive.

In the case of `CN(C)C(=O)c1ccc(-c2cc(N(C)Cc3ccco3)ncn2)cc1`, the Potency in [1] is over 11.4 µM; in test [3], 25.1 µM (active); in test [6] it was over 46 µM; in test [7], over 46 µM; in test [12], 28.2 µM (active). Further, the activity change, negative = inhibition was -8.02% in test [2] and -13.4% in [4]. In addition, the activity, negative = inhibition in test [5] is 16.7%. The Potency entry in test [8], in test [9], in test [13] and in [14] was “inactive” in each case. The result in test [15] was inactive.
